Most compounds without a hit are left out; they make up all but 0.5% or so of the library.
AddAB inh: less growth of phage-infected E. coli with AddAB. inhibition, % at 11.9 µM. E. coli expressing H. pylori AddAB, absorbance growth. AID 435030. hit rate 0.29% among 330,000; in the data active = inhibition above about 12%
Tat transport: inhibitors of E. coli Tat protein transport | hit rate 0.036% among 340,000 | inhibition, % at 10 µM | E. coli MC4100 TorA-mCherry Tat export, fluorescence;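 active = mean replicate inhibition at least 50% and at least half of replicates individually reaching 50%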;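 note: exported cargo escapes ClpAP degradation while cytoplasmic cargo is degraded and loses fluorescence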
phage Ecoli inh: E. coli growth loss with phage present | AID 651602 | inhibition, % at 11.9 µM | hit rate 0.26% among 360,000 | growth absorbance; in the data active = inhibition above about 11%
E coli growth-1: counter-screen for AddAB inhibitors: E. coli growth inhibition; E. coli V3065 growth, OD600 absorbance, 18 h; inhibition, % at 11.9 µM; hit rate 0.27% among 330,000; AID 449728;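 active = inhibition above the campaign's mean inhibition across all tested compounds plus 3 SD, cut at about 9.9% in these data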;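 note: uninfected addAB+ strain grown without phage in ampicillin broth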
E coli growth-2: E. coli growth inhibition; Escherichia coli growth, OD600, 23 h; active compounds read low; OD600 absorbance (test concentration not listed); hit rate 0.21% among 330,000; AID 1053175;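 active = OD600 absorbance below the run mean of sample wells minus 3.6 SD, in any replicate, cut at about 0.56 in these data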
AddAB confirm: growth loss of T4-infected E. coli expressing H. pylori AddAB, confirmed; shares compounds with AddAB inh; E. coli V3065 expressing H. pylori AddAB, T4 phage, OD; T4 phage with gene 2 nonsense mutations; inhibition, % at 11.9 µM; hit rate 64% among 880; AID 488942;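 active = mean inhibition above a set limit taken from the earlier primary screen, cut at about 13% in these data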;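 note: higher means less bacterial growth since AddAB block lets phage replicate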
RecBCD counter: reduces growth of phage-infected RecBCD+ E. coli, AddAB inhibitor counter-screen. shares compounds with AddAB inh. inhibition, % at 11.9 µM. E. coli V66 + mutant T4 phage, OD growth. hit rate 73% among 880;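 active = mean inhibition above the mean of solvent-only control wells plus 3 SD, cut at about 4% in these data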;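 note: optical density read after an 18 h incubation at 37 °C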
bact viab count: counter-screen: bacterial growth inhibition | shares compounds with AddAB inh | hit rate 35% among 880 | bacterial viability, absorbance (AddAB counterscreen) | inhibition, % at 11.9 µM; in the data active = inhibition above about 25%
Hits are given with their value; – = inactive; · = not tested or not shown.

SMILES	AddAB inh	Tat transport	phage Ecoli inh	E coli growth-1	E coli growth-2	AddAB confirm	RecBCD counter	bact viab count
CCCNC(=O)Cn1c(=O)oc2cc(S(=O)(=O)N3CCCC3)ccc21	54.9	–	–	37.5	–	–	–	–
CC(C)(C)OC(=O)C(Cc1ccccc1)NC(=O)c1nc[nH]c1C(=O)NC1CCNCC1 (configuration not stated)	·	·	·	·	–	·	·	·
COC(=O)c1sc2ccccc2c1N	35.4	–	–	21.2	–	–	–	–
CC(C)CCN(C)C1CCN(C(=O)Nc2c(F)cccc2F)CC1	28	–	–	–	–	–	–	–
Cc1cc(COC(=O)C2N3C(=O)C(NC(=O)COc4ccccc4)C3SC2(C)C)on1 (configuration not stated)	·	·	·	·	–	·	·	·
CCc1nnc(NS(=O)(=O)c2ccc(N/C=C\C(=O)c3ccc(C)cc3)cc2)s1	20	–	–	13	–	–	–	–
O=c1cc2oc3cc(O)c(O)cc3c(-c3ccccc3O)c-2cc1O	·	–	·	·	–	·	·	·
O=C(O)c1nnn(-c2cc(C(F)(F)F)cc(C(F)(F)F)c2)c1-c1ccccc1	19	–	–	–	–	–	–	–
CC(C)n1ncc2c(C(=O)N3CCN(Cc4ccc(Br)s4)CC3)cc(C3CC3)nc21	–	53	–	–	–	·	·	·
COc1cccc(/C=N/NC(=O)c2[nH]c(C)c(C(=O)N/N=C/c3cccc(OC)c3O)c2C)c1O	28	–	22	28	·	18	21	–
CCCCSC(=S)NC1CCS(=O)(=O)C1 (configuration not stated)	–	–	–	–	–	·	·	·
COc1ccccc1C(=O)N/C(=C\c1ccccc1)C(=O)NC(C)C(=O)O (configuration not stated)	97	–	–	72	·	–	–	–
CC1CN(C(=O)C=Cc2ccccc2[N+](=O)[O-])CC(C)O1 (configuration not stated)	·	·	·	·	–	·	·	·
CC1CCC[C@]2(O1)OC(CCO)CC(O)C2O (some centres not stated)	·	·	·	·	–	·	·	·
CCn1cc(C(=O)NCc2ccco2)c(=O)c2cc(F)c(N3CCN(C(=O)c4ccco4)CC3)cc21	48.8	–	–	50.0	0.445	102.2	4.0	75.5
COc1c(O)cc2oc(-c3ccc(O)cc3)cc(=O)c2c1O	–	–	–	–	–	·	·	·
Cc1nnc(NS(=O)(=O)c2ccc(F)cc2)s1	·	–	–	·	·	·	·	·
O=C1C2C3C=CC(C4CC34)C2C(=O)N1/N=C/c1ccc([N+](=O)[O-])o1 (configuration not stated)	–	–	–	–	·	·	·	·
C/C(=N\OCc1nc2ccccc2c(=O)n1/N=C/c1cc([N+](=O)[O-])ccc1O)c1ccccc1	13	–	–	–	·	–	–	–
COc1ccc(C(N)=NOC(=O)c2ccco2)cc1OC	·	·	·	·	–	·	·	·
Cc1c(Cl)c([N+](=O)[O-])nn1Cc1ccc(C(=O)Nc2ccc(Cl)cn2)o1	–	–	–	–	–	·	·	·
CCc1ccccc1NC(=O)NNC(=O)c1ccc2ccccc2c1O	–	–	–	–	–	·	·	·
Cc1cc2c(c(=O)o1)C(c1ccc([N+](=O)[O-])o1)C(C#N)=C(N)O2 (configuration not stated)	19	–	–	15	–	100	8.3	–
CCOC(=O)CC1c2ccccc2S(=O)(=O)N1Cc1ccc(Cl)cc1 (configuration not stated)	·	·	·	·	–	·	·	·
CC(=NO)c1cc(Cl)cc(Cl)c1O	·	·	·	·	–	·	·	·
SMILES	AddAB inh	Tat transport	phage Ecoli inh	E coli growth-1	E coli growth-2	AddAB confirm	RecBCD counter	bact viab count
CC(C(=O)Nc1ccc2ccccc2c1)C1C[C@@]1(C)C(NC(=O)c1cnccn1)c1ccccc1 (some centres not stated)	·	·	·	·	–	·	·	·
COc1ccc(C(NC(=O)C(C)C)c2ccc3cccnc3c2O)cc1 (configuration not stated)	26	–	25	26	–	26	24	–
NNC(=O)c1cccc(Cn2cc(Br)c([N+](=O)[O-])n2)c1	27	–	–	24	–	97	12	67
O=C(COC(=O)Cc1n[nH]c(=O)c2ccccc12)Nc1c(Cl)cccc1C(F)(F)F	55.9	–	–	26.5	–	–	–	–
Cc1ccc2c(c1)C1C(CO2)C(c2ccccc2)[C@]2(C)C(=O)N(Cc3ccc(Cl)cc3)CC(=O)N12 (some centres not stated)	·	·	·	·	–	·	·	·
COc1cc(NC(=O)COC(=O)C=Cc2c(C)nn(-c3ccc(F)cc3)c2Cl)cc(OC)c1	·	·	·	·	–	·	·	·
O=C(NC(Cc1ccc2c(c1)OCO2)C(=O)NC(Cc1ccccc1)C(=O)O)c1ccccc1 (configuration not stated)	97	–	–	93	–	–	–	–
COc1ccc(/C=N/NC(=S)SC)cc1OC	18	–	–	13	·	44	12	30
CC(C)CCNC(=S)Nc1ccc([N+](=O)[O-])cc1	–	–	–	–	–	·	·	·
NC(=NOC(=O)C=Cc1ccccc1Cl)c1ccccn1	·	·	·	·	–	·	·	·
O=[N+]([O-])c1ccc(SNc2ccccc2)c([N+](=O)[O-])c1	·	–	–	·	·	·	·	·
Oc1ccc(CN2CCN(Cc3ccccc3)CC2)c2cccnc12	–	–	–	–	–	·	·	·
COc1ccc(-c2nnc3ccc(SCC(=O)N4CCCCC4)nn23)cc1OC	97	–	–	48	–	–	–	–
CCCC(=O)NC(c1ccccc1Cl)c1ccc2cccnc2c1O (configuration not stated)	34	–	26	35	·	29	27	26
Cc1occc1C(=O)N/N=C/c1c(O)ccc2ccccc12	17	–	–	14	·	17	16	–
O=Nc1ccc(O)c2ncccc12	12.4	–	–	11.6	0.404	98.5	–	–
C=CCNC(=S)N1CCN(c2ncc3c(=O)c(C(=O)O)cn(CC)c3n2)CC1	20	–	–	11	0.46	89	–	26
COC(=O)C1CC2CCC(O)CC2N1Cc1ccc(Cl)cc1 (configuration not stated)	·	·	·	·	–	·	·	·
COC(=O)C=Cc1cnc[nH]1	·	·	·	·	–	·	·	·

Compound activity from PubChem.
